Here are results for 14 compounds from PubChem BioAssay (NCI).

What all share (assay): NCI-60 one-dose screen, 48 h (100 = growth as untreated, 0 = no growth, -100 = all killed)
What all share (conditions): 10 µM unless noted

Assay [1] concerns HCT-15 colon.
In assay [2] the test system is HT29 colon.
Assay [3] has as its system SNB-75 CNS.
Assay [4] relates to SNB-19 CNS.
Assay [5] relates to U251 CNS.
The test system of assay [6] is PC-3 prostate.
Assay [7] has as its system SK-MEL-5 melanoma.
In assay [8] the test system is SK-MEL-28 melanoma.
Assay [9] deals with UACC-62 melanoma.
In assay [10] the test system is LOX IMVI melanoma.

Structures are written as SMILES. About 83,000 compounds went through this panel and 20% of them were active in at least one assay; those are over-represented in the sample as a whole.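 The endpoint reported here, percent growth, reads 100 for growth as untreated, 0 for no net growth and -100 for all cells dead.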 Unmarked numbers belong to inactive results. Active and inactive are the calls of the source. Rule for the calls: active = growth percent below 10; inactive = the rest.

As to `NCCn1cc(-c2nc(-c3c[nH]c4ncccc34)cs2)c2cc(F)ccc21`, the growth in [1] was 58.9%; in assay [2], 67.2%; in [3], 64.2%; in assay [4], 86.1%; in assay [5], 84.1%; in [6] it was 58.5%. Moreover, the growth is 80% in assay [7] and 101% in assay [8].
As for `COC(=O)[C@]12CC[C@@H](C)[C@H](C)[C@@H]1C1=CC[C@@H]3[C@@](C)(CC#N)C4=C(C[C@@]3(C)[C@]1(C)CC2)OC[C@]4(C)C=O`, the growth in assay [1] was 0.689% (active); in [2], -20.7% (active); in [3] it was 19.3%; in assay [4], 8.5% (active); in assay [5], -45.7% (active); in assay [6], 9.95% (active). Besides, the growth in assay [7] was -89% (active); in assay [8], -19.6% (active).
Take `Nc1nc(Br)nc2c1ncn2C1CC(O)C(CO)O1` (stereo not given): the growth in [1] is 59.1%; in assay [2] it was 66.3%; in [3], 77.4%; in assay [4], 48.6%; in [5], 68.7%; in assay [6] it was 70.1%. In addition, the growth in [7] was 51.2%; in assay [8], 95.8%.
Consider `Cc1cc(N=O)cc(C(C)(C)C)c1O`, for which the growth in assay [1] is 101%; in [2], 85%; in [3] it was 87.7%; in assay [4], 98.7%; in [5] it was 88.6%; in [6], 74.5%. Besides, the values for the growth in [7] and in assay [8] were 98.3% and 106%, respectively.
Take `COc1cc2c(cc1-c1c(C)noc1C)ncc1nc(C3CCCCC3)n([C@@H](C)COC(F)F)c12`: the growth in assay [1] was 20.9%; in assay [2], 13.5%; in [3], 31.3%; in assay [4], 45.6%; in [5], 47.1%; in assay [6], 30.3%. Also, the values for the growth in assay [9], in assay [10] and in [8] were 21.9%, 12.5% and 45.8%, respectively.
Take `Cn1nc(-c2ccccc2)c2c(-c3ccccc3)onc2c1=O`: the growth in assay [1] is 38.3%; in assay [2], 1.6% (active); in assay [3], 20.9%; in [4], 34.3%; in assay [5], 25.2%; in assay [6] it was 32.4%. For the same compound, the growth was 38.1% in assay [9], 53.4% in assay [10] and 74.5% in assay [8].
In the case of `O=C(Nc1ccc(/C=C2\SC(=O)N(Cc3ccc(OC(F)(F)F)cc3)C2=O)cc1)c1ccc(Cl)c([N+](=O)[O-])c1`, the growth in assay [1] was 72.5%; in assay [2], 11.3%; in assay [3] it was 85.5%; in [4] it was 36.8%; in assay [5], -18.8% (active); in [6], 9.15% (active). For the same compound, the growth is 94.4% in assay [9], 73.1% in assay [10] and 95.5% in assay [8].
As to `CCCCCCCCNc1cccc2c1C(=O)c1ccccc1C2=O`, the growth in assay [1] is 107%; in [2], 89.7%; in assay [3], 98.3%; in [4], 96.4%; in assay [5], 110%; in assay [6] it was 104%. In addition, the growth in assay [9] is 96%; in assay [10], 105%; in assay [8] it was 114%.
Turning to `Cc1cc(Cl)nc(N(CCCNc2ccnc3cc(Cl)ccc23)Cc2ccco2)n1`, the growth was 18.3% in [1]; 8.64% (active) in assay [2]; 59.6% in [3]; 31.5% in assay [4]; 26.9% in [5]; 5.4% (active) in assay [6]. The figures for the growth in assay [7] and in assay [8] were -82.6% (active) and 16.1%, respectively.
As to `CCCCC[C@H]1C/C=C2/C(=O)C(Cl)=C[C@@H]2C/C=C\CCCC(=O)O[C@@H](CCCCC)C/C=C2/C(=O)C(Cl)=C[C@@H]2C/C=C\CCCC(=O)O1`, the growth in assay [1] is -24.6% (active); in [2], -56% (active); in assay [3] it was 11.9%; in assay [4], -57.8% (active); in [5], -78.7% (active); in [6], -37.7% (active). The growth in assay [7] was -94.4% (active); in [8], -48.1% (active).
As for `O=C1c2cc3c(cc2-c2c1c1ccc(Cl)cc1c(=O)n2C[C@H](O)[C@@H](O)[C@H](O)CO)OCO3`, the growth in [1] was 0.364% (active); in assay [2], -14.4% (active); in assay [3], -1.89% (active); in [4] it was 7.77% (active); in assay [5], -26.9% (active); in [6], 12.7%. Further, the growth was -86.9% (active) in assay [9], -18.5% (active) in [10] and -18.8% (active) in assay [8].
Consider `N#CC1c2ccccc2-c2ccccc2N1C(=O)c1ccccc1` (stereo not given), for which the growth in [1] was 12.4%; in [2], 12.3%; in [3], 39.8%; in assay [4], 53.6%; in assay [5], 18.4%; in [6] it was 26.6%. Further, the growth in [9] is 22.3%; in [10], 29.9%; in assay [8], 58.3%.
With `Cc1ccnc2c(OCc3ccccc3)cccc12`, the growth in assay [1] was 90.3%; in [2], 99.4%; in assay [3], 95.4%; in assay [4] it was 100%; in assay [5] it was 92.7%; in [6] it was 96.8%. Besides, the values for the growth in [9], in assay [10] and in [8] were 85.8%, 87.4% and 95.6%, respectively.
As to `COc1cc2c(cc1-c1c(C)noc1C)ncc1nc(C3CC3)n([C@H](C)COC(F)F)c12`, the growth in assay [1] is 23.9%; in assay [2] it was 17.3%; in assay [3], 34.3%; in assay [4], 60.1%; in assay [5] it was 52.8%; in assay [6] it was 39.1%. Moreover, the growth in assay [9] was 25.5%; in assay [10], 15.5%; in assay [8], 63.5%.
